# About 7,900 targets were measured; listed, in parts, are those with a hit and a random draw of the rest. About 0.6% of all pairs of compound and target were hits. Unmarked numbers belong to inactive results.
# Tests used:
# Assay in all cases: log2 fold change, soluble protein after heating vs DMSO (PISA); higher = thermal stabilisation; K562 cells, 10 uM, 30 min; active = over 0.2 and 3.5 SD of the protein, either way, in both replicates (recomputed)
# [1] = compound: CC[C@@H]1C(=O)N(C)c2cnc(Nc3ccc(C(=O)NC4CCN(C)CC4)cc3OC)nc2N1C1CCCC1
# Method in brief: (§1)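 K562 cells at 2×10^6 cells/mL were treated with 10 μM compound for 30 min. Aliquots were heated for 3 min across 48°C-58°C, pooled, and extracted in PBS with 0.5% NP-40 at 4°C; soluble protein was the supernatant after 21,000xg for 90 min. Soluble protein was quantified by TMTpro 16plex LC-MS/MS with channel sums equalised, and reported as log2 fold change in thermal stability against DMSO controls, with values from duplicates.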
# volasertib = compound: CC[C@@H]1C(=O)N(C)c2cnc(Nc3ccc(C(=O)N[C@H]4CC[C@H](N5CCN(CC6CC6)CC5)CC4)cc3OC)nc2N1C(C)C [volasertib]
# Method in brief: as §1
# [2] = compound: CC[C@H](C)N1C=C(C2=C(C=C(C=C21)C3=CN=C(C=C3)N4CCNCC4)C(=O)NCC5=C(C=C(NC5=O)C)C)C
# Method in brief: as §1
# epoxomicin = compound: CC[C@H](C)[C@@H](C(=O)N[C@@H]([C@@H](C)O)C(=O)N[C@@H](CC(C)C)C(=O)[C@]1(CO1)C)NC(=O)[C@H]([C@@H](C)CC)N(C)C(=O)C [epoxomicin]
# Method in brief: as §1
# [3] = compound: CCn1c(C(=O)N(C2CC2)C2CC2)cc2c3c(ncn3C)c(Nc3cc(C)n(C)n3)nc21
# Method in brief: as §1
# [4] = compound: CCn1cc(-c2ccnc3[nH]c(-c4cccc(CN(C)C)c4)cc23)c(-c2ccc(NC(=O)N(C)C)cc2)n1
# Method in brief: as §1
# [5] = compound: CN(C)CC(=O)Nc1ccc2[nH]c(=O)c3ccccc3c2c1
# Method in brief: as §1
# rosiglitazone = compound: CN(CCOC1=CC=C(C=C1)C[C@H]2C(=O)NC(=O)S2)C3=CC=CC=N3 (racemic) [rosiglitazone]
# Method in brief: as §1
# [6] = compound: CN1C2=C(C3=C1C(=O)N(N=C3)CC4=CC(=CC=C4)N)SC(=C2)S(=O)C
# Method in brief: as §1
# [7] = compound: CN1CCC(CNc2ccc3ncc(-c4cccc(OC(F)(F)F)c4)n3n2)CC1
# Method in brief: as §1
# UniProt P50748, sequence (P50748 whole entry, looked up): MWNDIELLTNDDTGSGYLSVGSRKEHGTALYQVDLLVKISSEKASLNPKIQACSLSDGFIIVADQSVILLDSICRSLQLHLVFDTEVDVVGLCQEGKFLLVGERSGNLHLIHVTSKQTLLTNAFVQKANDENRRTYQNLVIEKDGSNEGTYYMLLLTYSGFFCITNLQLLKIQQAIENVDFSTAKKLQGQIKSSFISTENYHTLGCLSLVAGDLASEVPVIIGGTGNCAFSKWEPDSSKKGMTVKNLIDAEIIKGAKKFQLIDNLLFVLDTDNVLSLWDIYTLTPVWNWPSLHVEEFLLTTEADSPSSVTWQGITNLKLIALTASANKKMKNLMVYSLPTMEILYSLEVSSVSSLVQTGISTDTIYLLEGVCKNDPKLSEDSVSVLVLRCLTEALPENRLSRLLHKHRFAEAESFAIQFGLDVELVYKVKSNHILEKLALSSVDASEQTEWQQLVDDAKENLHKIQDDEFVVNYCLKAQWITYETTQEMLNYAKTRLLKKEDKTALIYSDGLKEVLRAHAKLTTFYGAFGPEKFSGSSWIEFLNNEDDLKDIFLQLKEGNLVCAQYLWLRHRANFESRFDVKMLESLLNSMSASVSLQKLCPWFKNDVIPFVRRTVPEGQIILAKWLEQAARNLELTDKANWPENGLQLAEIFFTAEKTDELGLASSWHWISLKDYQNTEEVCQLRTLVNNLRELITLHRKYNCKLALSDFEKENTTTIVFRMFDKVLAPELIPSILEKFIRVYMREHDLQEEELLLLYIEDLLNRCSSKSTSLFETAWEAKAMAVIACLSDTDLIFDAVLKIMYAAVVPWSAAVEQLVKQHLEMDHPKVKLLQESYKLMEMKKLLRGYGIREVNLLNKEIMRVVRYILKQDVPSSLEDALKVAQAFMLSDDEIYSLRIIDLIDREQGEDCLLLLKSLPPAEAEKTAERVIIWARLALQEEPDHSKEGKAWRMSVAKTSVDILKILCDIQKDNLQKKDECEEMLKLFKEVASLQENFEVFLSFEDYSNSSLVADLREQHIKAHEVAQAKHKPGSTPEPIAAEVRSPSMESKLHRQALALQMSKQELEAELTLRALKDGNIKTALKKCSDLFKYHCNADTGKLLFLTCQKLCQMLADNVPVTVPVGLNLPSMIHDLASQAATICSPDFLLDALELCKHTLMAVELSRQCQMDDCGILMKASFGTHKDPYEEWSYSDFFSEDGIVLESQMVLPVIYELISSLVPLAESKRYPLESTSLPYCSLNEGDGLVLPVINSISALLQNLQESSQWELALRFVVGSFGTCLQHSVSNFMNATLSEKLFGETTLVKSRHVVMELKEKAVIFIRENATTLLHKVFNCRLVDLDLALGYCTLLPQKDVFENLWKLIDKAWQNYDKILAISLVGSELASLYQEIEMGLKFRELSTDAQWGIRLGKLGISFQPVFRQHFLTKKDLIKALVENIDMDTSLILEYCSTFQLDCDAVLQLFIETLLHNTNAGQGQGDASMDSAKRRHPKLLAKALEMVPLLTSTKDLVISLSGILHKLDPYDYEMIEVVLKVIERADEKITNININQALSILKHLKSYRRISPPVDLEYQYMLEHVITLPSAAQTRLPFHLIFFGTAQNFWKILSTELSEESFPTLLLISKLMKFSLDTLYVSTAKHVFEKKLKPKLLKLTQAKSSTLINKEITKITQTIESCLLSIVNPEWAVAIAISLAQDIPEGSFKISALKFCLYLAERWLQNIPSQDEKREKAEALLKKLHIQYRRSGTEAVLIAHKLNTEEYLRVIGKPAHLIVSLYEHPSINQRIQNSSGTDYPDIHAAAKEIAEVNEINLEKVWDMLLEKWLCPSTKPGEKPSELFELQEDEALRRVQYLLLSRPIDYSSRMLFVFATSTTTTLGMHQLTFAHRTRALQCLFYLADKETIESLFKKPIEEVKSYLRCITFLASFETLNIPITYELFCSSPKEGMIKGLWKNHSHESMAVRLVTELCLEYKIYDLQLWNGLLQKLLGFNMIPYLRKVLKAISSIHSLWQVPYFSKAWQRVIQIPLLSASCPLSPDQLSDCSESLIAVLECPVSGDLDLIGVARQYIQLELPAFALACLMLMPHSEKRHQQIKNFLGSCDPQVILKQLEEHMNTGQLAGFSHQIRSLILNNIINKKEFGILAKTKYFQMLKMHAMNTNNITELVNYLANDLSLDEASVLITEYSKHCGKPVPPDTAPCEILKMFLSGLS
# UniProt P48449, sequence (P48449 whole entry, looked up): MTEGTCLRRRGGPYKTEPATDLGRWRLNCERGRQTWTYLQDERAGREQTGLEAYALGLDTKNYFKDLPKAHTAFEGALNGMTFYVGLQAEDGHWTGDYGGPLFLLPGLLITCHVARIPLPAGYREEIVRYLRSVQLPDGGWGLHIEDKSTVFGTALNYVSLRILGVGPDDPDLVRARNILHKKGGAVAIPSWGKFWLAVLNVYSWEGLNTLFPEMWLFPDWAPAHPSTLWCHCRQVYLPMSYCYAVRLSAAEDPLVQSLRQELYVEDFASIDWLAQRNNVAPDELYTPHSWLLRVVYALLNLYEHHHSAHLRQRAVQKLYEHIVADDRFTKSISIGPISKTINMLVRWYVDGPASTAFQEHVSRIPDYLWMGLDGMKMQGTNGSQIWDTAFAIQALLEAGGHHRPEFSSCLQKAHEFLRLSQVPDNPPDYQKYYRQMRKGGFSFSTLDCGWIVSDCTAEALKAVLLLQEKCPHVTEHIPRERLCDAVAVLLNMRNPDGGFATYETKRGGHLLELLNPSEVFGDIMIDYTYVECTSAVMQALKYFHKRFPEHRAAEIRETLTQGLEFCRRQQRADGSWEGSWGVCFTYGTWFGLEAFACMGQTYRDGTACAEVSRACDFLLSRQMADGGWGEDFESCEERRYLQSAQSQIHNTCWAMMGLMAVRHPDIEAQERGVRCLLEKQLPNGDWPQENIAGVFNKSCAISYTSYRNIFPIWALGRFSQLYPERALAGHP
# UniProt P23276, sequence (P23276 whole entry, looked up): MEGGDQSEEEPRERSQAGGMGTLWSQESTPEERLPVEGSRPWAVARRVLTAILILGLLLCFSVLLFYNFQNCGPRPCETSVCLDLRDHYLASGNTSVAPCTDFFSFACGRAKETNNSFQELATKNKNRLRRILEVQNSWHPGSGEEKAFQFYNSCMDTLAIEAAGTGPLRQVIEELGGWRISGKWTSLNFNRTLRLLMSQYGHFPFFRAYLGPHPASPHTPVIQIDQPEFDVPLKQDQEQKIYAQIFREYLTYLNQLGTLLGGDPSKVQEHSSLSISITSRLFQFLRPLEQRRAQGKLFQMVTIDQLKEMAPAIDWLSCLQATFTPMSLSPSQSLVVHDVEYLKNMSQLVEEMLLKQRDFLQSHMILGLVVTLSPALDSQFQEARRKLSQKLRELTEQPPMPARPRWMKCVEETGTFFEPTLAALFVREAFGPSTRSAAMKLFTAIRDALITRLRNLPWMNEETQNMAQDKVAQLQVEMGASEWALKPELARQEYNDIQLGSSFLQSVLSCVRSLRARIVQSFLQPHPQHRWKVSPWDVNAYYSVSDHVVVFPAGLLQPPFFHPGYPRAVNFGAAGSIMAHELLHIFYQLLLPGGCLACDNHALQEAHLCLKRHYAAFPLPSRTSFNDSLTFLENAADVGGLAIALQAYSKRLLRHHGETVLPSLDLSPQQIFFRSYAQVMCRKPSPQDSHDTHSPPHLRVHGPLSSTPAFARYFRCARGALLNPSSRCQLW
# UniProt O43766, sequence (O43766 whole entry, looked up): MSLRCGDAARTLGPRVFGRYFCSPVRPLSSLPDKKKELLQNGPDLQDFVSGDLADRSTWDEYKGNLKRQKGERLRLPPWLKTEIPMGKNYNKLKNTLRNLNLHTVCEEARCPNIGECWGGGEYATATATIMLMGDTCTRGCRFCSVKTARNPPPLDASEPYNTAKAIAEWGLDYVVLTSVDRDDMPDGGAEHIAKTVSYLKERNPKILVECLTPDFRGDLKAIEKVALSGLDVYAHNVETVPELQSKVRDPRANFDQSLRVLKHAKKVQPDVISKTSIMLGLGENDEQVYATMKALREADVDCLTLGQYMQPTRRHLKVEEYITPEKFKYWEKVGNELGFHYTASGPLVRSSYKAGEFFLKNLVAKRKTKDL
# UniProt P49441, sequence (P49441 whole entry, looked up): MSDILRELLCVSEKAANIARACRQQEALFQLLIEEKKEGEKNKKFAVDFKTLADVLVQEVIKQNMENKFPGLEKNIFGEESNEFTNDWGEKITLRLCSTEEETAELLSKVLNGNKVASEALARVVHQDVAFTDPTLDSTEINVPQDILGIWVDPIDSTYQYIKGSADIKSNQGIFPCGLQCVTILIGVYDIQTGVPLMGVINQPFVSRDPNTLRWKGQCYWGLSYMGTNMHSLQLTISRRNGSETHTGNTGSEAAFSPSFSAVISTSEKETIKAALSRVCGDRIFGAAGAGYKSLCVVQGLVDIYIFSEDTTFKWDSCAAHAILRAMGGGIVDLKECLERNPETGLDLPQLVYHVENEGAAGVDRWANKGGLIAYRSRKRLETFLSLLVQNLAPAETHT
# UniProt Q14653, sequence (Q14653 whole entry, looked up): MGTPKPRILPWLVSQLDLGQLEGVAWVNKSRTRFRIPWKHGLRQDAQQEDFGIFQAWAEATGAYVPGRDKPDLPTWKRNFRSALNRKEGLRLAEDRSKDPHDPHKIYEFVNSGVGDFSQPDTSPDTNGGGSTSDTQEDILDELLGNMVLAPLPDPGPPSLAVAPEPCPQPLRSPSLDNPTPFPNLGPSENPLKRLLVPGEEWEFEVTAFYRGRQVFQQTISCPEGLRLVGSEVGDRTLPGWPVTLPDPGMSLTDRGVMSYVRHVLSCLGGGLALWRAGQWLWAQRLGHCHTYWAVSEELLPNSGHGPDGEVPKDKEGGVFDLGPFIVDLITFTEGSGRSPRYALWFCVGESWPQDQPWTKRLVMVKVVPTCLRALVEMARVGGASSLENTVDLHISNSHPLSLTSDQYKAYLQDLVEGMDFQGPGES
# UniProt Q9BRT3, sequence (Q9BRT3 whole entry, looked up): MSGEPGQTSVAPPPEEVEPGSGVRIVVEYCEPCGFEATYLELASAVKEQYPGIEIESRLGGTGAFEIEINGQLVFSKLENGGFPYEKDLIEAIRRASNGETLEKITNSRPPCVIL
Target,log2 fold change [1],log2 fold change (volasertib),log2 fold change [2],log2 fold change (epoxomicin),log2 fold change [3],log2 fold change [4],log2 fold change [5],log2 fold change (rosiglitazone),log2 fold change [6],log2 fold change [7]
MAPKAPK5 (UniProt Q8IW41),0.009,-0.007,-0.023,0.045,-0.092,-0.132,-0.123,-0.046,-0.112,-0.033
KEL (UniProt P23276),0.195,-0.085,-0.085,0.063,0.033,-0.013,-0.007,0.024,0.018,0.088
KLHDC4 (UniProt Q8TBB5),0.091,-0.342,0.012,-0.026,0.036,-0.064,0.065,-0.012,0.075,0.158
LTN1 isoform 3 (UniProt O94822),-0.16,-0.459 (active),0.079,-0.012,-0.075,-0.019,0.043,0.05,0.06,-0.498 (active)
IL10RB (UniProt Q08334),0.045,-0.086,0.05,0.056,-0.089,-0.247,-0.018,0.087,0.007,0.084
KIF11 (UniProt P52732),0.016,-0.42,0.081,-0.032,-0.076,0.023,0.041,0.031,0.182,0.022
MAP4K4 isoform 3 (UniProt O95819),-0.082,-0.316 (active),0.011,0.047,0.017,-0.184,0.012,0.058,0.001,-0.299 (active)
LIAS (UniProt O43766),0.051,0.055,-0.021,-0.011,0.027,-0.044,-0.043,0.003,-0.052,0.057
INPP1 (UniProt P49441),0.011,-0.042,0.028,0.052,0.005,-0.011,-0.047,0.002,0.014,-0.296 (active)
KHDC4 (UniProt Q7Z7F0),-0.063,-0.236 (active),0.107,0.036,-0.045,-0.057,0.137,0.035,0.071,-0.014
LRBA (UniProt P50851),-0.05,-0.221 (active),0.034,0.017,0,-0.074,0.008,0.048,-0.057,-0.139
LONP2 (UniProt Q86WA8),0.141,0.16,0.063,0.336,-0.032,0.034,-0.106,0.05,0.054,0.17
MEPCE (UniProt Q7L2J0),-0.07,-0.209,0.052,-0.053,0.009,-0.013,0.061,-0.019,0.007,-0.051
IGFBP4 (UniProt P22692),-0.22,-0.07,-0.092,-0.187,-0.045,0.173,-0.049,0.13,0.023,-0.033
ILF3 isoform 7 (UniProt Q12906),0.348,0.356,-0.021,-0.185,-0.02,0.135,-0.101,-0.095,0.146,0.231
KNTC1 (UniProt P50748),-0.255,-0.504 (active),0.022,0.016,-0.015,-0.007,0.037,0.044,0.027,-0.219

Target,log2 fold change [1],log2 fold change (volasertib),log2 fold change [2],log2 fold change (epoxomicin),log2 fold change [3],log2 fold change [4],log2 fold change [5],log2 fold change (rosiglitazone),log2 fold change [6],log2 fold change [7]
LSS (UniProt P48449),0.024,0.719 (active),0.074,0.129,-0.056,-0.024,0.055,0.077,-0.025,0.384
IGFBP2 (UniProt P18065),-0.319,-0.614,-0.167,-0.707,-0.275,0.158,0.003,0.083,0.323,-0.638
MAST4 (UniProt O15021),-0.059,-0.22,0.073,0.048,0.056,-0.102,-0.009,0.067,-0.115,-0.384
IRF3 (UniProt Q14653),-0.05,-0.1,-0.052,-0.035,-0.02,-0.037,0.018,0.024,-0.024,-0.045
METTL18 (UniProt O95568),0.02,-0.159,0.032,-0.058,0.08,0,0.006,0.062,0.005,0.015
IWS1 (UniProt Q96ST2),0.048,0.034,0.029,0.006,-0.14,0.021,0.046,0.029,0,-0.054
IGF2R (UniProt P11717),-1.09 (active),-0.875 (active),-0.033,0.002,0.018,-0.013,-0.023,-0.024,-0.013,-0.607 (active)
ILVBL (UniProt A1L0T0),0.049,0.069,-0.034,0.069,0.006,0.042,0.036,-0.044,-0.068,0.019
IMMT isoform 2 (UniProt Q16891),-0.043,-0.046,-0.002,-0.052,0.074,-0.031,0.086,-0.009,0.067,0.249
JMJD6 isoform 3 (UniProt Q6NYC1),-0.044,-0.306 (active),-0.012,-0.015,-0.037,-0.009,-0.006,0.031,0.006,-0.09
MICOS13 (UniProt Q5XKP0),-0.132,-0.181,0.025,0.023,-0.023,-0.043,0.026,0.011,-0.044,-0.579 (active)
KDELR2 (UniProt P33947),0.033,-0.18,-0.089,-0.02,-0.031,-0.016,-0.125,0.017,-0.063,0.255
LNPEP (UniProt Q9UIQ6),0.004,-0.182,-0.016,0.014,0.016,-0.02,0.012,0.016,-0.025,0.024
LUC7L2 (UniProt Q9Y383),-0.171,-0.345 (active),0.044,-0.017,0.003,-0.003,-0.001,0.011,-0.025,-0.073
MIEN1 (UniProt Q9BRT3),0.055,-0.047,-0.02,0.008,0.045,0.029,0.181,-0.007,0.008,0.284 (active)

# From the supplement of paper PMC10849652
